Data on 48 compounds can be found in PubChem BioAssay AID1851 (National Center for Advancing Translational Sciences (NCATS), 2009).

Screen size: about 16,000 compounds; about 5,800 (36%) were called active. About 23% were inconclusive and are not listed. The list shows a part of the results. Values without a mark were called inactive. The call rests on the fitted dose curve; in most records, active means well fitted curve in the direction sought with a large enough effect; inconclusive means small, poorly fitted or top-dose-only effect, or effect the other way; inactive means no such curve, though single readings can be large or run the other way.

Broadly, the AC50 is the midpoint of the concentration-response curve, whichever way the signal moves.
On the % scale 0 is the no-effect control and ±100 the full control effect.

Chain of Cytochrome P450 2C19 (Homo sapiens) (P33261 whole entry, looked up): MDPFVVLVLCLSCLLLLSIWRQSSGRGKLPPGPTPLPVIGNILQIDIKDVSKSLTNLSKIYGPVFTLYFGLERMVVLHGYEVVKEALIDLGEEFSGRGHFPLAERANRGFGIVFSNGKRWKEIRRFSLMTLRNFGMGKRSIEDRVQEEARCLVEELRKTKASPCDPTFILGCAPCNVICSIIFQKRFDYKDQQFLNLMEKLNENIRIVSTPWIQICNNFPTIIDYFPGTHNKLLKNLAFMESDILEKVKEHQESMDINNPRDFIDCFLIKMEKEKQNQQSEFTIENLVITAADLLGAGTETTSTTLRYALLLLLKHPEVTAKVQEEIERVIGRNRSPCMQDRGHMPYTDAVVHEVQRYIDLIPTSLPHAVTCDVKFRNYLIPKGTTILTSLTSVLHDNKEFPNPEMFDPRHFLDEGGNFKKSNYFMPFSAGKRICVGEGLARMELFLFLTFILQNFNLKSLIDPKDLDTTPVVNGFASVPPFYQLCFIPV

This test addresses Cytochrome P450 2C19 (Homo sapiens) (UniProt P33261). The experiment in a line: Cytochrome panel assay with activity outcomes. As to conditions: recombinant CYP, pro-luciferin dealkylation, luminescence, p450-cyp2c19; series mostly up to 57.1 µM; activity, negative = inhibition: at the top concentration.
For `Cc1nc(NC(=O)c2ccco2)sc1-c1csc(Nc2ccc(Cl)cc2Cl)n1`, the AC50 was 355 nM (active).

Take `COC(=O)[C@@]1(Cc2ccc(F)cc2)[C@H]2c3cc(C(=O)N4CCCC4)n(Cc4ccc(S(C)(=O)=O)cc4)c3C[C@H]2CN1C(=O)c1ccccc1`: the “activity, negative = inhibition” value was -41.1%.

For `c1c[nH]c(CN2CCOCC2)n1`, the activity, negative = inhibition was -4.4% [at 11.4 µM].

In the case of `Cc1cccc(-n2nc([N+](=O)[O-])c(=NCc3cccnc3)n2O)c1`, the AC50 is 6310 nM (active).

Consider `Cc1ccccc1N1CCN(S(=O)(=O)C[C@@]23CC[C@H](C[C@H]2NC(=O)[C@@H](N)CCS(C)(=O)=O)C3(C)C)CC1`, for which the “activity, negative = inhibition” value was -31.2%.

For `Cc1nn(Cc2ccc(Cl)cc2)c(C)c1NC(=O)CSc1nc2c(c(C(F)(F)F)n1)CCc1ccccc1-2`, the half-maximal activity concentration (AC50) is 2820 nM (active).

On to `CC(=O)NCCn1c(SCC(=O)NCc2ccco2)nc2ccccc2c1=O`, for which the half-maximal activity concentration (AC50) is 1120 nM (active).

Turning to `Nc1nc(SCc2ccccc2)c2ncn(Cc3ccccc3)c2n1`, the AC50 is 2510 nM (active).

Take `NCCCCCCNS(=O)(=O)c1cccc2ccccc12`: the AC50 was 1000 nM (active).

`O=C(CNC(=O)c1ccco1)OCc1c(F)cccc1Cl`: the concentration at half-maximal activity (AC50) was 15800 nM (active).

With `CCOC(=O)CSc1cc(=O)n(C)c2cc(Cl)ccc12`, the AC50 was 4470 nM (active).

Take `Cn1c(=O)n(-c2ccc(Cl)cc2)c(=O)c2c3c(sc21)COC(C)(C)C3`: the AC50 was 20000 nM (active).

For the compound `C[C@@H]1C[C@H](OC(=O)c2ccccc2O)CC(C)(C)C1`, the AC50 is 10000 nM (active).

For the compound `COc1ccc(Oc2ncc3nc(-c4cccs4)c(=O)n(Cc4cccc(OC)c4)c3n2)cc1`, the “activity, negative = inhibition” value is -27.5%.

Take `Cc1ccc(CONC(=O)/N=C/N(C)C)cc1`: the AC50 was 4470 nM (active).

Take `O=c1cnc2cnc(Oc3ccccc3)nc2n1Cc1ccc(F)cc1`: the AC50 is 2510 nM (active).

For `COc1cc(/C=C(\C#N)C(=O)NCC2CCCO2)c([N+](=O)[O-])cc1OC` (stereo not drawn), the concentration at half-maximal activity (AC50) was 11200 nM (active).

With `COc1ccc(-n2c(=O)c(-c3cc(F)cc(F)c3)nc3cnc(N4CCNCC4)nc32)cc1`, the “activity, negative = inhibition” value is -25.9%.

On to `Cc1ccccc1Cn1cnc2c(cnn2C(C)(C)C)c1=O`, for which the AC50 is 2000 nM (active).

`CCOC(=O)c1ccccc1OCc1cc(/C=N/n2cnnc2)ccc1OC`: the half-maximal activity concentration (AC50) was 794 nM (active).

As to `Cc1cc(N=Cc2c(CO)cnc(C)c2O)c(N=Cc2c(CO)cnc(C)c2O)cc1C.[Zn]`, the “activity, negative = inhibition” value is -22.1% [at 11.4 µM].

As to `O=c1cnc2cnc(Nc3ccccc3)nc2n1CCc1ccccc1`, the AC50 was 2000 nM (active).

As for `O=C(O)c1ccccc1N/N=C\c1ccnc2ccccc12`, the AC50 is 15800 nM (active).

Consider `COc1ccc(Br)cc1C(=O)Nc1ccc(Cc2ccncc2)cc1`, for which the AC50 was 794 nM (active).

Consider `CC(C)NC1(C(N)=O)CCN(Cc2ccccc2)CC1`, for which the activity, negative = inhibition is -1.03% [at 11.4 µM].

On to `COc1ccc(C[N+](C)(C)N)cc1OC`, for which the “activity, negative = inhibition” value was 22.8% [at 11.4 µM].

Consider `O=C(Cn1c(SCC(=O)N2CCc3ccccc3C2)nc2ccccc21)NC1CCCC1`, for which the AC50 was 10000 nM (active).

Take `CC(C)N=C(N)/N=C(\N)Nc1ccc(Cl)cc1`: the activity, negative = inhibition is -16.3% [at 25.6 µM].

On to `O=S1(=O)CCN(c2ccccc2CC(c2c[nH]c3ccccc23)c2c[nH]c3ccccc23)CC1`, for which the AC50 was 3160 nM (active).

As for `CCOC(=O)c1c2ccc(OCC(=O)N/N=C/c3ccc(Cl)cc3)cc2n2ccccc12`, the half-maximal activity concentration (AC50) is 2510 nM (active).

With `CCn1c(C)nc2cc(C(=O)NNS(=O)(=O)c3ccccc3F)ccc21`, the “activity, negative = inhibition” value is -12.6%.

For `COc1ccc(CNc2ncncc2-c2ccccc2OC)c(OC)c1`, the AC50 is 2000 nM (active).

Take `CCN1CCCCC(=N/O)/C(=N/O)CCCC1`: the activity, negative = inhibition is 10.8% [at 11.4 µM].

For the compound `Cc1ccccc1OCCNC(=O)c1ccccc1Sc1ccccc1C#N`, the AC50 is 8910 nM (active).

With `COc1ccc(-n2c(=O)c(-c3cccs3)nc3cnc(Nc4cccc(OC)c4)nc32)cc1`, the “activity, negative = inhibition” value was -16.8%.

For `Cn1cnc2c(NC3CCCC3)ncnc21`, the “activity, negative = inhibition” value was -28%.

As for `Cc1cccc(NC(=S)N2CCC(N(C)CC3CCCO3)CC2)c1C` (stereo not drawn), the “activity, negative = inhibition” value is -10.8%.

Take `Cc1noc(C)c1-c1nccc(-n2ccnc2)n1`: the AC50 was 3980 nM (active).

As to `Cc1nc(NC(=O)c2ccccc2)sc1-c1csc(Nc2ccc(Cl)cc2)n1`, the AC50 was 316 nM (active).

In the case of `Cc1ccc(-n2c(C)cc(/C=C(\C#N)C(=O)NCC3CCCO3)c2C)cc1` (stereo not drawn), the half-maximal activity concentration (AC50) is 3160 nM (active).

As for `COC(=O)c1cc(=O)[nH]c(=O)[nH]1`, the activity, negative = inhibition is 23% [at 11.4 µM].

Take `CN(C)CCCNC(=O)c1cc2c3ccccc3n(C)c2s1`: the “activity, negative = inhibition” value is -26.7%.

Take `Nc1ncnc2c1ncn2CCCCC(=O)O`: the activity, negative = inhibition was 24.1% [at 11.4 µM].

As to `CC(=O)OC[C@@H]1O[C@@H](O/N=C2/C[C@@H](O)[C@@H](O)[C@@H]3[C@@H]4C(=O)N(C[C@@H]5CCCO5)C(=O)[C@H]4CC[C@H]23)[C@H](OC(C)=O)[C@H](OC(C)=O)[C@@H]1OC(C)=O`, the activity, negative = inhibition was -5.2% [at 11.4 µM].

As for `Cc1csc(NC(=O)CCNS(=O)(=O)c2ccc3c(c2)c(=O)n(C)c(=O)n3C)n1`, the “activity, negative = inhibition” value is 7.51%.

Take `C[C@@H](C(=O)Nc1ccc2ccccc2c1)[C@@H]1C[C@@]1(C)[C@@H](NS(=O)(=O)c1ccc2ccccc2c1)c1ccccc1`: the “activity, negative = inhibition” value is 15.5%.

Take `O=c1c(-c2ccc(Cl)cc2)nc2cnc(N3CCOCC3)nc2n1CCc1ccccc1`: the “activity, negative = inhibition” value is -18.1%.

Regarding `Cn1c(=O)c(-c2ccc(Cl)cc2)nc2cnc(OCc3ccccc3)nc21`, the “activity, negative = inhibition” value is 12.8%.
